Source: PubChem BioAssay (NCI)
This is part of a sample that, as a whole, favours compounds with a hit. Of some 79,000 tested, about 15% had one in any assay. No stated cut-off is given here; in the data, active means growth inhibition above about 70%; inactive means the rest.

Columns and labels:
[1] = NCI Yeast Anticancer Drug Screen. Data for the rad50 strain (AID 155);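 further: 0% = growth of vehicle-only cultures of the same strain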; details: S. cerevisiae rad50 strain growth inhibition; at 50.0 µM; stronger effect = higher value
In short: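 DNA repair mutant yeast, compound exposure, growth read-out; inhibition is taken relative to vehicle.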

[2] = NCI Yeast Anticancer Drug Screen. Data for the mec2-1 strain (AID 157); details: S. cerevisiae mec2-1 strain, at 50.0 µM, stronger effect = higher value
In short: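 Growth inhibition is read against vehicle-treated controls after compound exposure of the mec2-1 yeast strain, which is defective in DNA damage repair or cell cycle control.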

[3] = NCI Yeast Anticancer Drug Screen. Data for the sgs1 mgt1 strain (AID 161);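 further: 0% = growth of cultures given vehicle only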; details: S. cerevisiae sgs1 mgt1 strain, at 50.0 µM, stronger effect = higher value
In short: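 This yeast growth screen uses a strain with defined DNA-repair lesions; compound-treated growth is compared with vehicle-treated growth.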

[4] = NCI Yeast Anticancer Drug Screen. Data for the cln2 rad14 strain (AID 165);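 further: 0% = growth equal to vehicle treated cultures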; details: S. cerevisiae cln2 rad14 strain, at 50.0 µM, stronger effect = higher value
In short: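 Growth inhibition, relative to vehicle-treated controls, is the read-out. The test organism is a yeast strain with defined genetic alterations, cln2 rad14.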

[5] = NCI Yeast Anticancer Drug Screen. Data for the bub3 strain (AID 167); details: S. cerevisiae bub3 mutant strain, at 50.0 µM, stronger effect = higher value
In short: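 In this screen, a yeast mutant lacking normal mitotic checkpoint function is challenged with compound. Relative growth versus vehicle gives the inhibition value.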

[6] = NCI Yeast Anticancer Drug Screen. Data for the mlh1 rad18 strain (AID 175); details: S. cerevisiae mlh1 rad18 strain growth inhibition; at 50.0 µM; stronger effect = higher value
In short: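 Cells of a genetically altered yeast strain, deficient in DNA damage repair, were treated with compound. Their growth was then compared with that of vehicle-treated cultures to give inhibition.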

Measured: growth inhibition

CN1CN(C)C(c2ccncc2)=C1c1ccncc1
inactive: [1] -36% | [2] -47.5% | [3] -29.9% | [4] -0.5% | [5] -58.3% | [6] -19.5%

CC(=O)c1cc([N+](=O)[O-])c(O)c([N+](=O)[O-])c1O
inactive: [1] 20.4% | [2] -2.2% | [3] -14.6% | [4] 12.2% | [5] 7.8% | [6] 8.65%

COc1ccc(Cl)cc1NC(=O)Oc1ccc2ccccc2c1
inactive: [1] -5.8% | [2] 29.2% | [3] 12.2% | [4] -12.7% | [5] 27.3% | [6] 38.2%

CC(C)C1NC(=O)CC(c2ccccc2)N(N=O)C1c1ccccc1 (configuration not stated)
inactive: [1] -29.3% | [2] -9% | [3] -4.85% | [4] -14.9% | [5] -5.9% | [6] -16.8%

CCCCN(CCO)CCO
inactive: [1] -4.95% | [2] -8.45% | [3] 9.3% | [4] 14.8% | [5] 9.4% | [6] 2.75%

COC(=O)c1ccccc1NC(=O)N(c1ccccc1)c1ccccc1
inactive: [1] 1.35% | [2] -3.45% | [3] 14.4% | [4] -12.2% | [5] 17.8% | [6] -1.55%

COc1ccc(C2C3=C(COC3=O)Oc3cc4c(cc32)OCO4)cc1OC (configuration not stated)
inactive: [1] -21.5% | [2] -33% | [3] -17.9% | [4] -3.95% | [5] 5.45% | [6] -10.8%

COC(O)C(=O)c1c2c(cc3c1CCC3)CCC2 (configuration not stated)
inactive: [1] 29.1% | [2] 45.8% | [3] 39.3% | [4] 12.3% | [5] 21.1% | [6] 21%

Cc1ccccc1NC(=O)CC#N
inactive: [1] 8.15% | [2] -12.3% | [3] 1.5% | [4] 3.85% | [5] -0.7% | [6] 2.2%

COc1cc(/C=C/Cc2cc3c(cc2O)OCO3)cc(OC)c1OC
inactive: [1] 0.7% | [2] -15.6% | [3] 0.55% | [4] -21.6% | [5] -1.9% | [6] 0.75%

CN(C)C(=S)/N=c1\ss/c(=N\C(=S)N(C)C)n1-c1ccc2c(c1)OCO2
inactive: [1] -16.1% | [2] -4.1% | [3] -3.45% | [4] -1.45% | [5] -16.9% | [6] 1.7%

CCCCCCP(=O)(CCCC)CCCC
inactive: [1] 38.1% | [2] 11.9% | [3] 41.2% | [4] -20.9% | [5] -12% | [6] -0.2%

CN(C)Cc1cc(N=Nc2ccc(Cl)cc2)ccc1O
inactive: [1] 26.9% | [2] 7.3% | [3] 19.4% | [4] 14.8% | [5] 36.5% | [6] 46.3%

CCC(c1ccc(OC)cc1)C1NC(=S)NC1=O (configuration not stated)
inactive: [1] 4.05% | [2] -30.1% | [3] 3.2% | [4] 6.45% | [5] 9.55% | [6] 11.6%

CN(C)C=NCc1ccc2c(c1)OCO2
inactive: [1] 2.05% | [2] -24% | [3] -13.2% | [4] 2.7% | [5] 1.5% | [6] -17%

CC(=O)CC(=O)Nc1ccc(C(=O)c2ccccc2)cc1
inactive: [1] 8.35% | [2] -41.3% | [3] -13% | [4] 1.5% | [5] 4.5% | [6] -22.2%

CCOC(=O)Cc1csc2[n+]1C(=O)/C(=C/c1cccc(OC)c1O)S2
inactive: [1] 45.1% | [2] 9.8% | [3] 53.4% | [4] -10.2% | [5] 13.3% | [6] 38.2%

CCOC(=O)C(=Cn1ccc(=O)[nH]c1=S)C(=O)OCC
inactive: [1] -4.6% | [2] -31.1% | [3] -23.9% | [4] 9.35% | [5] -11.6% | [6] -10.3%

CCOC(=O)C1C(C)NC(C)C(C(=O)OCC)C1c1ccccc1Cl (configuration not stated)
inactive: [1] 11.1% | [2] 6.25% | [3] 6.35% | [4] 4.25% | [5] 2.9% | [6] 9.8%

CC(C)NC(=O)C1C2C=CC(CC2)C1C(=O)NC(C)C (configuration not stated)
inactive: [1] 6.2% | [2] 20.1% | [3] 22.6% | [4] -5.7% | [5] 11.3% | [6] 10.2%

O=C(O)CN1CCSc2ccccc2CN(CC(=O)O)CCSc2ccccc2C1
inactive: [1] 4.5% | [2] 3.1% | [3] -2.6% | [4] -32% | [5] 12.7% | [6] -8%

COc1ccc(N2C(=O)C3C=CC(n4[nH]c(=O)n(Cc5ccccc5)c4=O)CC3C2=O)cc1 (configuration not stated)
inactive: [1] 6.6% | [2] 1.8% | [3] -0.9% | [4] -20.9% | [5] 8.4% | [6] -25.6%

CN(/N=C/C=N/N(C)C1=NCCCN1)C1=NCCCN1
inactive: [1] -0.95% | [2] 1.15% | [3] 3.8% | [4] 9.1% | [5] 13.2% | [6] -6.35%

CCOC(=O)c1ncn(C2OC(CO)C(O)C2O)c1N (configuration not stated)
inactive: [1] 19.5% | [2] 1.6% | [3] 31.4% | [4] 12.3% | [5] 14.2% | [6] 25.2%

CC(=O)OCC1OC(OC(C)=O)C(NS(=O)(=O)c2ccc(C)cc2)C(OC(C)=O)C1OC(C)=O (configuration not stated)
inactive: [1] 18.3% | [2] 4.25% | [3] 18.1% | [4] 17.8% | [5] -3.65% | [6] -4.65%

CC1=CC2=NCC(O)CN2C=C1 (configuration not stated)
inactive: [1] -4.2% | [2] 28.6% | [3] 9.25% | [4] 12.8% | [5] 14.4% | [6] 2.2%

CC(C)(C)NC(=O)Oc1cccnc1
inactive: [1] 7.1% | [2] -4.6% | [3] -12.6% | [4] -42.4% | [5] 27.6% | [6] 8%

CCCN=C(NNC(N)=O)C(C)=O
inactive: [1] 24.9% | [2] 7.9% | [3] -4.35% | [4] 5.55% | [5] 15.7% | [6] -1.45%

C[n+]1ccccc1C#N
inactive: [1] -17.2% | [2] -32.1% | [3] 0.55% | [4] 11.9% | [5] -43.4% | [6] -4.2%

CCN(CC)CCOC(=O)C(c1ccccc1)C1C=CCCC1 (configuration not stated)
inactive: [1] 38.8% | [2] 2.6% | [3] 19.1% | [4] -1.15% | [5] -3.1% | [6] 30.4%

COC(=O)C12C3C4C1C1C2C3C41C(=O)OC(C)(C)C (configuration not stated)
inactive: [1] 18% | [2] 1.35% | [3] 9.2% | [4] 4.5% | [5] 23.9% | [6] 15.2%

C=CCON(C)c1ccc([N+](=O)[O-])cc1[N+](=O)[O-]
inactive: [1] 15.3% | [2] -0.9% | [3] 16.1% | [4] -43.9% | [5] -1.05% | [6] 13.8%

O=C(Oc1ccc[nH]c1=O)C1CC1
inactive: [1] 17.9% | [2] 7.45% | [3] 67.2% | [4] 14% | [5] 22.2% | [6] 38%

COc1cc2nc(C(O)C(O)c3nc4cc(OC)c(OC)cc4[nH]3)[nH]c2cc1OC (configuration not stated)
inactive: [1] -8% | [2] 3.35% | [3] 19.6% | [4] 6.85% | [5] -1.1% | [6] 38.7%

O=S1(=O)CC(N2CCOCC2)C2=C(O1)c1sc(-c3ccccc3)nc1CC2 (configuration not stated)
inactive: [1] -16.8% | [2] -7.45% | [3] 14.8% | [4] 14.3% | [5] -4.55% | [6] -3.95%

O=c1[nH]cc(NCCc2ccccc2)c(=O)[nH]1
inactive: [1] 0.75% | [2] -4% | [3] -17.4% | [4] -50.9% | [5] 7.4% | [6] 1.6%

CSc1nc2c(cnn2C)c(=O)[nH]1
inactive: [1] 14.7% | [2] -1.95% | [3] 3.3% | [4] -4.55% | [5] 10.5% | [6] 24.6%
